Laboratory results from the supplement of paper PMC11732987, “Enantioselective OTUD7B fragment discovery through chemoproteomics screening and high-throughput optimisation” (Communications Chemistry, 2025).
Values without a mark were called inactive.

Tests used:
Assay in all cases: log2 ratio of Biotin-Ahx-Ub-VS probe labelling (compound/DMSO); higher = less target engagement, active = hit call of the paper (q ≤ 0.05, log2 ratio ≤ -1)
Conditions in all cases: treatment time: 3 h
[1] = compound: CCC1N(CCc2sccc12)C(=O)CCl
Method in brief: (§1)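 Compound at 50 or 200 µM, or DMSO, was applied for 3 h in triplicate to HEK293T lysate (495 µg per sample, Tris/CHAPS/IGEPAL buffer with protease inhibitors), after which Biotin-Ahx-Ub-VS was added at 0.5 µM final for 1 h. The labelled DUBs were pulled down with NeutrAvidin, digested with LysC and trypsin, and run by diaPASEF LC-MS/MS. Ratios are averaged base-two logs of compound over DMSO from median-normalised label-free quantities by unpaired t-test, counting only proteins with at least 2 unique peptides.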

[2] = compound: CN1c2ccccc2C(CS1(=O)=O)NC(=O)CCl
Method in brief: as §1

[3] = compound: Cl.ClCC(=O)N1CCc2ncncc2C1
Method in brief: as §1

[4] = compound: Cl.Cn1ncc2C(CCCc12)NC(=O)CCl
Method in brief: as §1

[5] = compound: ClCC(=O)NC1CCOc2ccccc12
Method in brief: as §1

[6] = compound: ClCC(=O)NC1CCCc2ccccc12
Method in brief: (§2)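 The values are mean compound-versus-vehicle ratios derived by unpaired t-test. For 3 h, triplicate HEK293T lysate samples (495 µg each) were treated with compound at a series of concentrations or with vehicle, after which Biotin-Ahx-Ub-VS was added to 0.5 µM final for 1 h. Labelled deubiquitinases were enriched with NeutrAvidin, digested with LysC and trypsin, and analysed by diaPASEF LC-MS/MS. Ratios are log2 values from global-median-normalised Spectronaut label-free quantities, using proteins with two or more unique peptides.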

[7] = compound: ClCC(=O)N[C@@H]1CCCc2ccccc12
Method in brief: as §2

[8] = compound: ClCC(=O)N[C@H]1CCCc2ccccc12
Method in brief: as §2

[9] = compound: CCC1N(CCc2cc(OC)c(Cl)cc12)C(=O)CCl
Method in brief: as §1

[10] = compound: CCCC1N(CCc2cc(OC)c(OC)cc12)C(=O)CCl
Method in brief: as §1

Target: VCPIP1 (UniProt Q96JH7)
Chain of UniProt Q96JH7 (Q96JH7 whole entry): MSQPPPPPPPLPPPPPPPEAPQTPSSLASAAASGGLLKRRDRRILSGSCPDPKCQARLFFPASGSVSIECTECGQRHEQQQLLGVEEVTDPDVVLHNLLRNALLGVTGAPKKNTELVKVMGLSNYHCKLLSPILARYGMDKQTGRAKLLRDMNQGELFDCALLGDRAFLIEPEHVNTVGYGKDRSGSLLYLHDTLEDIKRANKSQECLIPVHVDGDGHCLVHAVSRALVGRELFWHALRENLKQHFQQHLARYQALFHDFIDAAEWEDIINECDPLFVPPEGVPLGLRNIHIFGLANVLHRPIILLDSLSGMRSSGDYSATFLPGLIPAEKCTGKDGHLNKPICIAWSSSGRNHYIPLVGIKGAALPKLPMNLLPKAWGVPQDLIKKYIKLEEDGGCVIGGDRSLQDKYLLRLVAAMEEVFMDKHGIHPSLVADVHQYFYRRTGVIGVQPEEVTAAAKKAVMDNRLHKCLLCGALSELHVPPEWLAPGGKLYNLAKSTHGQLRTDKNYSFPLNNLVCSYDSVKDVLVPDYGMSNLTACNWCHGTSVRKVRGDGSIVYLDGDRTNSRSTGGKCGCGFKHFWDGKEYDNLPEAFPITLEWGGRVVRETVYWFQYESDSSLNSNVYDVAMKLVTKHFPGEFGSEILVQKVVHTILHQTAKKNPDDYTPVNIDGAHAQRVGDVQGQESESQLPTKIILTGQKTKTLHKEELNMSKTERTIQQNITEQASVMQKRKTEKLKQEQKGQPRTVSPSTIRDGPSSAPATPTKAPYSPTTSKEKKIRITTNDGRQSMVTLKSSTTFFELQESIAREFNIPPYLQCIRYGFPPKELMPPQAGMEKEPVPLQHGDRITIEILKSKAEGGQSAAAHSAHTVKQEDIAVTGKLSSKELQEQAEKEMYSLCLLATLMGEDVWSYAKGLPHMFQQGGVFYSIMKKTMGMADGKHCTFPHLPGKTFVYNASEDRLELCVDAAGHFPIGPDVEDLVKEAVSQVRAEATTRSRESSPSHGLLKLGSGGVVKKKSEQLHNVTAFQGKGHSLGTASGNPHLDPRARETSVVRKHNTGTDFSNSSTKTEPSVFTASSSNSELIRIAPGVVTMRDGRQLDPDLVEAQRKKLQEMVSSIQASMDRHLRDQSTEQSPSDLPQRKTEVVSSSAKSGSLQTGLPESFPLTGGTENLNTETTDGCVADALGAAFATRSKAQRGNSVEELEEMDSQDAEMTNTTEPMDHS
- log2 ratio of Biotin-Ahx-Ub-VS probe labelling ([1]; compound concentration: 50uM): -0.0812
- log2 ratio of Biotin-Ahx-Ub-VS probe labelling ([1]; compound concentration: 200uM): -0.216
- log2 ratio of Biotin-Ahx-Ub-VS probe labelling ([2]; compound concentration: 50uM): -0.772
- log2 ratio of Biotin-Ahx-Ub-VS probe labelling ([2]; compound concentration: 200uM): -1.25 (active)
- log2 ratio of Biotin-Ahx-Ub-VS probe labelling ([3]; compound concentration: 50uM): -0.0798
- log2 ratio of Biotin-Ahx-Ub-VS probe labelling ([3]; compound concentration: 200uM): -0.257
- log2 ratio of Biotin-Ahx-Ub-VS probe labelling ([4]; compound concentration: 50uM): -0.273
- log2 ratio of Biotin-Ahx-Ub-VS probe labelling ([4]; compound concentration: 200uM): -0.459
- log2 ratio of Biotin-Ahx-Ub-VS probe labelling ([5]; compound concentration: 50uM): -0.59
- log2 ratio of Biotin-Ahx-Ub-VS probe labelling ([5]; compound concentration: 200uM): -0.809
- log2 ratio of Biotin-Ahx-Ub-VS probe labelling ([6]; compound concentration: 0.78uM): -0.0601
- log2 ratio of Biotin-Ahx-Ub-VS probe labelling ([6]; compound concentration: 1.56uM): -0.043
- log2 ratio of Biotin-Ahx-Ub-VS probe labelling ([6]; compound concentration: 3.13uM): -0.312
- log2 ratio of Biotin-Ahx-Ub-VS probe labelling ([6]; compound concentration: 6.25uM): -0.126
- log2 ratio of Biotin-Ahx-Ub-VS probe labelling ([6]; compound concentration: 12.5uM): -0.217
- log2 ratio of Biotin-Ahx-Ub-VS probe labelling ([6]; compound concentration: 25uM): -0.282
- log2 ratio of Biotin-Ahx-Ub-VS probe labelling ([6]; compound concentration: 50uM): -0.514
- log2 ratio of Biotin-Ahx-Ub-VS probe labelling ([6]; compound concentration: 100uM): -0.706
- log2 ratio of Biotin-Ahx-Ub-VS probe labelling ([6]; compound concentration: 200uM): -1.18 (active)
- log2 ratio of Biotin-Ahx-Ub-VS probe labelling ([7]; compound concentration: 0.78uM): -0.284
- log2 ratio of Biotin-Ahx-Ub-VS probe labelling ([7]; compound concentration: 1.56uM): -0.221
- log2 ratio of Biotin-Ahx-Ub-VS probe labelling ([7]; compound concentration: 3.13uM): -0.211
- log2 ratio of Biotin-Ahx-Ub-VS probe labelling ([7]; compound concentration: 6.25uM): -0.266
- log2 ratio of Biotin-Ahx-Ub-VS probe labelling ([7]; compound concentration: 12.5uM): -0.486
- log2 ratio of Biotin-Ahx-Ub-VS probe labelling ([7]; compound concentration: 25uM): -0.463
- log2 ratio of Biotin-Ahx-Ub-VS probe labelling ([7]; compound concentration: 50uM): -0.588
- log2 ratio of Biotin-Ahx-Ub-VS probe labelling ([7]; compound concentration: 100uM): -0.763
- log2 ratio of Biotin-Ahx-Ub-VS probe labelling ([7]; compound concentration: 200uM): -1.11 (active)
- log2 ratio of Biotin-Ahx-Ub-VS probe labelling ([8]; compound concentration: 0.78uM): -0.0679
- log2 ratio of Biotin-Ahx-Ub-VS probe labelling ([8]; compound concentration: 1.56uM): -0.261
- log2 ratio of Biotin-Ahx-Ub-VS probe labelling ([8]; compound concentration: 3.13uM): -0.266
- log2 ratio of Biotin-Ahx-Ub-VS probe labelling ([8]; compound concentration: 6.25uM): -0.105
- log2 ratio of Biotin-Ahx-Ub-VS probe labelling ([8]; compound concentration: 12.5uM): -0.162
- log2 ratio of Biotin-Ahx-Ub-VS probe labelling ([8]; compound concentration: 25uM): -0.176
- log2 ratio of Biotin-Ahx-Ub-VS probe labelling ([8]; compound concentration: 50uM): -0.258
- log2 ratio of Biotin-Ahx-Ub-VS probe labelling ([8]; compound concentration: 100uM): -0.566
- log2 ratio of Biotin-Ahx-Ub-VS probe labelling ([8]; compound concentration: 200uM): -0.808
- log2 ratio of Biotin-Ahx-Ub-VS probe labelling ([9]; compound concentration: 50uM): -0.123
- log2 ratio of Biotin-Ahx-Ub-VS probe labelling ([9]; compound concentration: 200uM): -0.724
- log2 ratio of Biotin-Ahx-Ub-VS probe labelling ([10]; compound concentration: 50uM): -0.514
- log2 ratio of Biotin-Ahx-Ub-VS probe labelling ([10]; compound concentration: 200uM): -0.602

Target: USP54 (UniProt Q70EL1)
Chain of UniProt Q70EL1 (Q70EL1 whole entry): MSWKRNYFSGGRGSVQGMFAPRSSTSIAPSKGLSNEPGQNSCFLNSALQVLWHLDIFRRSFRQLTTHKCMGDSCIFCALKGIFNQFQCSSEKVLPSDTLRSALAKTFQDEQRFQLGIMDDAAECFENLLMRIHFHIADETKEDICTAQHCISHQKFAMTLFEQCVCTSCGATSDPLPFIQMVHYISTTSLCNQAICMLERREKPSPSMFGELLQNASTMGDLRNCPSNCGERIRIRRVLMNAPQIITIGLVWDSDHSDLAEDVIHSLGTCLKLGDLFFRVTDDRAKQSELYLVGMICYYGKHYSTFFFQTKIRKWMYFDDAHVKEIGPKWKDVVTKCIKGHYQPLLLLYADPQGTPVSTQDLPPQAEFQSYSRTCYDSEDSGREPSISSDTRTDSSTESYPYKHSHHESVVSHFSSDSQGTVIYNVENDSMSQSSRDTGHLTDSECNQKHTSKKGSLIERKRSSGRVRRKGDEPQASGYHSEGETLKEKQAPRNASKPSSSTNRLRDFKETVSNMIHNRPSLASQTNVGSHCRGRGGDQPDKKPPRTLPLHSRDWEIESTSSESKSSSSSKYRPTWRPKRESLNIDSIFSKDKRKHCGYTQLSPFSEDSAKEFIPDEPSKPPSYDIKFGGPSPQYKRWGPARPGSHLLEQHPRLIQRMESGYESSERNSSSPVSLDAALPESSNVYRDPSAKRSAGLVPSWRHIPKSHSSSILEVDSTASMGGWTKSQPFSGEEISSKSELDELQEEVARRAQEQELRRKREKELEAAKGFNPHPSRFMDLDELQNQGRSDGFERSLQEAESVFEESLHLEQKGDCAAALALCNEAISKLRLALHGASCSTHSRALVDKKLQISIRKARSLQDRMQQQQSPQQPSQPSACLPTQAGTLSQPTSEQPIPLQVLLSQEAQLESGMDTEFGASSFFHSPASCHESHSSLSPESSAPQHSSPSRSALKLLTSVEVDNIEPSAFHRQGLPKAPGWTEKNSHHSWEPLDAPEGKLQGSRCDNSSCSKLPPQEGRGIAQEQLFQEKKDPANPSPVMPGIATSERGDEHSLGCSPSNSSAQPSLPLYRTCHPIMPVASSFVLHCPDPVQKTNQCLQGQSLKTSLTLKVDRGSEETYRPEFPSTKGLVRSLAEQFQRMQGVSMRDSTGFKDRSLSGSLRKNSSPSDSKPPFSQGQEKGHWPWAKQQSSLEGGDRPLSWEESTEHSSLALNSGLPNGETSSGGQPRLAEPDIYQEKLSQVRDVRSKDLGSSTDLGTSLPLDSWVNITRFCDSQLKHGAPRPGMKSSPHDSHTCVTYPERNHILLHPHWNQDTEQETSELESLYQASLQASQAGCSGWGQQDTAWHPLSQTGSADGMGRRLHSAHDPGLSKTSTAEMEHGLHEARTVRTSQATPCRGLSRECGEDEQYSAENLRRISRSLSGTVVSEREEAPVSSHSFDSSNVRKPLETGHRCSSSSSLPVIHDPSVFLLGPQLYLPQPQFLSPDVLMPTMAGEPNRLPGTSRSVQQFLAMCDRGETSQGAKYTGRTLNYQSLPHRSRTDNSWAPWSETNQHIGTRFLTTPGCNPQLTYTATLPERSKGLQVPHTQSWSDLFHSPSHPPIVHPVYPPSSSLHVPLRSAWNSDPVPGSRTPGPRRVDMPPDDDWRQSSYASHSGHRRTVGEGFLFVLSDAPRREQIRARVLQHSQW
- log2 ratio of Biotin-Ahx-Ub-VS probe labelling ([1]; compound concentration: 50uM): 0.403
- log2 ratio of Biotin-Ahx-Ub-VS probe labelling ([1]; compound concentration: 200uM): -0.685
- log2 ratio of Biotin-Ahx-Ub-VS probe labelling ([2]; compound concentration: 50uM): 0.55
- log2 ratio of Biotin-Ahx-Ub-VS probe labelling ([2]; compound concentration: 200uM): -0.727
- log2 ratio of Biotin-Ahx-Ub-VS probe labelling ([3]; compound concentration: 50uM): 0.0984
- log2 ratio of Biotin-Ahx-Ub-VS probe labelling ([3]; compound concentration: 200uM): -1.09 (active)
- log2 ratio of Biotin-Ahx-Ub-VS probe labelling ([4]; compound concentration: 50uM): 0.166
- log2 ratio of Biotin-Ahx-Ub-VS probe labelling ([4]; compound concentration: 200uM): -2.4 (active)
- log2 ratio of Biotin-Ahx-Ub-VS probe labelling ([5]; compound concentration: 50uM): -0.806
- log2 ratio of Biotin-Ahx-Ub-VS probe labelling ([5]; compound concentration: 200uM): -0.859
- log2 ratio of Biotin-Ahx-Ub-VS probe labelling ([6]; compound concentration: 0.78uM): -0.349
- log2 ratio of Biotin-Ahx-Ub-VS probe labelling ([6]; compound concentration: 1.56uM): -0.87
- log2 ratio of Biotin-Ahx-Ub-VS probe labelling ([6]; compound concentration: 3.13uM): -0.672
- log2 ratio of Biotin-Ahx-Ub-VS probe labelling ([6]; compound concentration: 6.25uM): -1.2 (active)
- log2 ratio of Biotin-Ahx-Ub-VS probe labelling ([6]; compound concentration: 12.5uM): -1.06 (active)
- log2 ratio of Biotin-Ahx-Ub-VS probe labelling ([6]; compound concentration: 25uM): -0.646
- log2 ratio of Biotin-Ahx-Ub-VS probe labelling ([6]; compound concentration: 50uM): -0.519
- log2 ratio of Biotin-Ahx-Ub-VS probe labelling ([6]; compound concentration: 100uM): -0.598
- log2 ratio of Biotin-Ahx-Ub-VS probe labelling ([6]; compound concentration: 200uM): -0.947
- log2 ratio of Biotin-Ahx-Ub-VS probe labelling ([7]; compound concentration: 0.78uM): 0.232
- log2 ratio of Biotin-Ahx-Ub-VS probe labelling ([7]; compound concentration: 1.56uM): -0.0979
- log2 ratio of Biotin-Ahx-Ub-VS probe labelling ([7]; compound concentration: 3.13uM): -0.457
- log2 ratio of Biotin-Ahx-Ub-VS probe labelling ([7]; compound concentration: 6.25uM): -0.449
- log2 ratio of Biotin-Ahx-Ub-VS probe labelling ([7]; compound concentration: 12.5uM): -0.888
- log2 ratio of Biotin-Ahx-Ub-VS probe labelling ([7]; compound concentration: 25uM): 0.0566
- log2 ratio of Biotin-Ahx-Ub-VS probe labelling ([7]; compound concentration: 50uM): -0.582
- log2 ratio of Biotin-Ahx-Ub-VS probe labelling ([7]; compound concentration: 100uM): -0.163
- log2 ratio of Biotin-Ahx-Ub-VS probe labelling ([7]; compound concentration: 200uM): -0.256
- log2 ratio of Biotin-Ahx-Ub-VS probe labelling ([8]; compound concentration: 0.78uM): 0.15
- log2 ratio of Biotin-Ahx-Ub-VS probe labelling ([8]; compound concentration: 1.56uM): -1.07 (active)
- log2 ratio of Biotin-Ahx-Ub-VS probe labelling ([8]; compound concentration: 3.13uM): -0.564
- log2 ratio of Biotin-Ahx-Ub-VS probe labelling ([8]; compound concentration: 6.25uM): -0.753
- log2 ratio of Biotin-Ahx-Ub-VS probe labelling ([8]; compound concentration: 12.5uM): -0.0765
- log2 ratio of Biotin-Ahx-Ub-VS probe labelling ([8]; compound concentration: 25uM): -0.601
- log2 ratio of Biotin-Ahx-Ub-VS probe labelling ([8]; compound concentration: 50uM): -0.182
- log2 ratio of Biotin-Ahx-Ub-VS probe labelling ([8]; compound concentration: 100uM): 0.38
- log2 ratio of Biotin-Ahx-Ub-VS probe labelling ([8]; compound concentration: 200uM): -0.201
- log2 ratio of Biotin-Ahx-Ub-VS probe labelling ([9]; compound concentration: 50uM): -0.125
- log2 ratio of Biotin-Ahx-Ub-VS probe labelling ([9]; compound concentration: 200uM): -0.766
- log2 ratio of Biotin-Ahx-Ub-VS probe labelling ([10]; compound concentration: 50uM): -0.559
- log2 ratio of Biotin-Ahx-Ub-VS probe labelling ([10]; compound concentration: 200uM): -2.42 (active)
